From the supplement of paper PMC10849652
About 7,900 targets were measured; listed, in parts, are those with a hit and a random draw of the rest. About 0.6% of all pairs of compound and target were hits.

Experiments:
Assay in all cases: log2 fold change, soluble protein after heating vs DMSO (PISA); higher = thermal stabilisation; K562 cells, 10 uM, 30 min; active = over 0.2 and 3.5 SD of the protein, either way, in both replicates (recomputed)
[1] = compound: CC[C@@H]1C(=O)N(C)c2cnc(Nc3ccc(C(=O)NC4CCN(C)CC4)cc3OC)nc2N1C1CCCC1
How it was run: (§1)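 Soluble protein was quantified by TMTpro 16plex LC-MS/MS after channel sums were equalised. It was obtained as the supernatant after 21,000xg for 90 min from pooled aliquots of K562 cells (2×10^6 cells/mL, 10 μM compound, 30 min) heated for 3 min across 48°C-58°C and extracted in PBS with 0.5% NP-40 at 4°C. Thermal stability values are relative to control samples and come from duplicates. They are given as log2 fold changes.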

volasertib = compound: CC[C@@H]1C(=O)N(C)c2cnc(Nc3ccc(C(=O)N[C@H]4CC[C@H](N5CCN(CC6CC6)CC5)CC4)cc3OC)nc2N1C(C)C [volasertib]
How it was run: as §1

[2] = compound: CC[C@H](C)N1C=C(C2=C(C=C(C=C21)C3=CN=C(C=C3)N4CCNCC4)C(=O)NCC5=C(C=C(NC5=O)C)C)C
How it was run: as §1

epoxomicin = compound: CC[C@H](C)[C@@H](C(=O)N[C@@H]([C@@H](C)O)C(=O)N[C@@H](CC(C)C)C(=O)[C@]1(CO1)C)NC(=O)[C@H]([C@@H](C)CC)N(C)C(=O)C [epoxomicin]
How it was run: as §1

[3] = compound: CCn1c(C(=O)N(C2CC2)C2CC2)cc2c3c(ncn3C)c(Nc3cc(C)n(C)n3)nc21
How it was run: as §1

[4] = compound: CCn1cc(-c2ccnc3[nH]c(-c4cccc(CN(C)C)c4)cc23)c(-c2ccc(NC(=O)N(C)C)cc2)n1
How it was run: as §1

[5] = compound: CN(C)CC(=O)Nc1ccc2[nH]c(=O)c3ccccc3c2c1
How it was run: as §1

rosiglitazone = compound: CN(CCOC1=CC=C(C=C1)C[C@H]2C(=O)NC(=O)S2)C3=CC=CC=N3 (racemic) [rosiglitazone]
How it was run: as §1

[6] = compound: CN1C2=C(C3=C1C(=O)N(N=C3)CC4=CC(=CC=C4)N)SC(=C2)S(=O)C
How it was run: as §1

[7] = compound: CN1CCC(CNc2ccc3ncc(-c4cccc(OC(F)(F)F)c4)n3n2)CC1
How it was run: as §1

saracatinib = compound: CN1CCN(CCOc2cc(OC3CCOCC3)c3c(Nc4c(Cl)ccc5c4OCO5)ncnc3c2)CC1 [saracatinib]
How it was run: as §1

sotrastaurin = compound: CN1CCN(c2nc(C3=C(c4c[nH]c5ccccc45)C(=O)NC3=O)c3ccccc3n2)CC1 [sotrastaurin]
How it was run: as §1

alvocidib = compound: CN1CC[C@H](c2c(O)cc(O)c3c(=O)cc(-c4ccccc4Cl)oc23)[C@H](O)C1 [alvocidib]
How it was run: as §1

Tubastatin A = compound: CN1CCc2c(c3ccccc3n2Cc2ccc(C(=O)NO)cc2)C1 [Tubastatin A]
How it was run: as §1

[8] = compound: CNC(=O)C1=CC=CC=C1NC2=NC(=NC=C2Cl)NC3=C(C=C(C=C3)N4CCOCC4)OC
How it was run: as §1

defactinib = compound: CNC(=O)c1ccc(Nc2ncc(C(F)(F)F)c(NCc3nccnc3N(C)S(C)(=O)=O)n2)cc1 [defactinib]
How it was run: as §1

rucaparib = compound: CNCc1ccc(-c2[nH]c3cc(F)cc4c3c2CCNC4=O)cc1 [rucaparib]
How it was run: as §1

[9] = compound: CNc1nc(-c2ccc3c(N)n[nH]c3c2)cc(N2C[C@@H](C(=O)NC3CCCCC3)CC[C@H]2C)n1
How it was run: as §1

encorafenib = compound: COC(=O)N[C@@H](C)CNc1nccc(-c2cn(C(C)C)nc2-c2cc(Cl)cc(NS(C)(=O)=O)c2F)n1 [encorafenib]
How it was run: as §1

[10] = compound: COC(=O)[C@H](CCSC)NC(=O)C1=C(C=C(C=C1)NC[C@H](CS)N)C2=CC=CC=C2
How it was run: as §1

Measured: log2 fold change

ALG5 (UniProt Q9Y673)
Sequence of UniProt Q9Y673 (Q9Y673 whole entry, looked up): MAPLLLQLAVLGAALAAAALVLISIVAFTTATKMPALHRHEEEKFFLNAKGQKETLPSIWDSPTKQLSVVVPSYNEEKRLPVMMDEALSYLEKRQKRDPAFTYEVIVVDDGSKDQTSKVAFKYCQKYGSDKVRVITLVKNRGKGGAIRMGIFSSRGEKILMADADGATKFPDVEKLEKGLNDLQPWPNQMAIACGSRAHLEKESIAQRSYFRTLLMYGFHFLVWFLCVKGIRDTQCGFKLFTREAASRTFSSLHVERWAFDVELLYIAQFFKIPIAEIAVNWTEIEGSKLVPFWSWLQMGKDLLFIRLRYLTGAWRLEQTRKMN
inactive: [1] -0.028 | volasertib -0.026 | [2] 0.017 | epoxomicin 0.043 | [3] -0.036 | [4] -0.069 | [5] 0.035 | rosiglitazone 0.078 | [6] -0.088 | [7] 0.017 | saracatinib -0.011 | sotrastaurin -0.071 | alvocidib -0.088 | Tubastatin A 0.005 | [8] 0.016 | defactinib -0.055 | rucaparib -0.113 | [9] 0.008 | encorafenib -0.025 | [10] -0.036

BTAF1 (UniProt O14981)
active: volasertib -0.265
inactive: [1] -0.087 | [2] 0.061 | epoxomicin 0.086 | [3] -0.047 | [4] -0.07 | [5] 0.027 | rosiglitazone -0.042 | [6] -0.055 | [7] -0.09 | saracatinib 0.087 | sotrastaurin 0.001 | alvocidib -0.022 | Tubastatin A -0.041 | [8] -0.027 | defactinib -0.074 | rucaparib -0.089 | [9] -0.012 | encorafenib 0.026 | [10] 0.007

AP2S1 (UniProt P53680)
Sequence of UniProt P53680 (P53680 whole entry, looked up): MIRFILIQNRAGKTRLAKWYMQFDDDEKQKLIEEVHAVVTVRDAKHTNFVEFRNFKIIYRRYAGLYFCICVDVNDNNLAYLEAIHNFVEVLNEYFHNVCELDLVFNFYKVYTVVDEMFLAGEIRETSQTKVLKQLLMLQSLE
inactive: [1] 0.035 | volasertib 0.018 | [2] -0.024 | epoxomicin -0.022 | [3] 0.023 | [4] -0.008 | [5] -0.071 | rosiglitazone 0.02 | [6] -0.005 | [7] 0.037 | saracatinib 0.012 | sotrastaurin 0.009 | alvocidib -0.009 | Tubastatin A 0.009 | [8] 0.077 | defactinib 0.038 | rucaparib 0.019 | [9] -0.012 | encorafenib 0.077 | [10] 0.025

BOP1 (UniProt Q14137)
Sequence of UniProt Q14137 (Q14137 whole entry, looked up): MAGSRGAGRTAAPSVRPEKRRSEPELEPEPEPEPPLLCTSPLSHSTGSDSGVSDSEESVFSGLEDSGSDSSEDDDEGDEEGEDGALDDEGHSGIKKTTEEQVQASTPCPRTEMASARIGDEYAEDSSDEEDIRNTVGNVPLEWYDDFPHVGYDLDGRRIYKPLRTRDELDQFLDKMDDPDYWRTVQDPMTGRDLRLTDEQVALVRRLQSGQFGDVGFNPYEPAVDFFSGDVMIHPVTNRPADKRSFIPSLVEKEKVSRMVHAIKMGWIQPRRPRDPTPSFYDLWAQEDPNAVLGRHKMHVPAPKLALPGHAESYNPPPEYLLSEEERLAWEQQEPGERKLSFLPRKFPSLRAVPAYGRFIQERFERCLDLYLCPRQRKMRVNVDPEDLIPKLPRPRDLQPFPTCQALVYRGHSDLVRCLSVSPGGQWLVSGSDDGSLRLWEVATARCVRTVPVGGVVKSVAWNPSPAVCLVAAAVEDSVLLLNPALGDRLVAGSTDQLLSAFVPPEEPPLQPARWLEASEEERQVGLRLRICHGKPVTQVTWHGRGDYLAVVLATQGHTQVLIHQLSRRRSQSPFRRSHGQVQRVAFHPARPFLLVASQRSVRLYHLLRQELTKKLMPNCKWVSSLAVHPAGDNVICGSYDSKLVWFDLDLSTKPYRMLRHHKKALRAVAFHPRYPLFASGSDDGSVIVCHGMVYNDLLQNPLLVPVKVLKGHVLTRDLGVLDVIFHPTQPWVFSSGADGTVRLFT
inactive: [1] -0.072 | volasertib -0.328 | [2] 0.019 | epoxomicin 0.002 | [3] -0.023 | [4] -0.075 | [5] 0.009 | rosiglitazone -0.053 | [6] 0.228 | [7] 0.141 | saracatinib 0.011 | sotrastaurin -0.043 | alvocidib -0.082 | Tubastatin A -0.013 | [8] 0.015 | defactinib -0.157 | rucaparib 0.066 | [9] -0.016 | encorafenib 0.155 | [10] 0.046

ARF4 (UniProt P18085)
Sequence of UniProt P18085 (P18085 whole entry, looked up): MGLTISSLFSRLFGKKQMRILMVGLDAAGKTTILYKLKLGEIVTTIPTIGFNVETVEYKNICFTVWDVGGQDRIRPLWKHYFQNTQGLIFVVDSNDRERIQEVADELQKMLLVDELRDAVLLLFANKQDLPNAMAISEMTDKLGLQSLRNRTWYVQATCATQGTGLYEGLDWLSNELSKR
inactive: [1] 0.064 | volasertib 0.094 | [2] 0.009 | epoxomicin 0.112 | [3] -0.008 | [4] 0.014 | [5] 0.041 | rosiglitazone -0.033 | [6] -0.076 | [7] 0.097 | saracatinib 0.052 | sotrastaurin 0.028 | alvocidib -0.005 | Tubastatin A 0.011 | [8] 0.028 | defactinib -0.005 | rucaparib -0.051 | [9] -0.004 | encorafenib 0 | [10] -0.032

ADD2 (UniProt P35612)
Sequence of UniProt P35612 (P35612 whole entry, looked up): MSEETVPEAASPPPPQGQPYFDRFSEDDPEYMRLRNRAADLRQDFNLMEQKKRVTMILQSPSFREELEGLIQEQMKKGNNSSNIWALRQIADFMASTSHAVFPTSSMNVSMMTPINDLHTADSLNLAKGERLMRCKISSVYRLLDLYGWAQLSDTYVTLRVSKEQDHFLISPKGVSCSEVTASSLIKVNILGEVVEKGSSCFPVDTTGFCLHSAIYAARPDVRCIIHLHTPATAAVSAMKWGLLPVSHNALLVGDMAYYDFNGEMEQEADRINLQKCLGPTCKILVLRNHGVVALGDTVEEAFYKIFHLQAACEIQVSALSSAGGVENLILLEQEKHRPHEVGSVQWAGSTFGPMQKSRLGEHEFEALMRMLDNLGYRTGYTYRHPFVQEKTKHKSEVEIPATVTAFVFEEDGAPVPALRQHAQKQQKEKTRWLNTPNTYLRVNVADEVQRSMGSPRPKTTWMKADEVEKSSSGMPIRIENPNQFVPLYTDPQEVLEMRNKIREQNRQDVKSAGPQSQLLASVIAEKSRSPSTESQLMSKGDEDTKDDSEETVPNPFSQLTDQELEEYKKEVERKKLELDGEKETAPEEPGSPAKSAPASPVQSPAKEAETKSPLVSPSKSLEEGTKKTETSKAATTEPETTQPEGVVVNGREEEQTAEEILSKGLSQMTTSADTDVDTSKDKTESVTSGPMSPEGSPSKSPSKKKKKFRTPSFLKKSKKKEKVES
inactive: [1] 0.037 | volasertib 0.031 | [2] -0.044 | epoxomicin 0.006 | [3] 0.025 | [4] -0.043 | [5] -0.038 | rosiglitazone 0.003 | [6] -0.02 | [7] 0.008 | saracatinib 0.049 | sotrastaurin -0.004 | alvocidib -0.031 | Tubastatin A -0.025 | [8] -0.033 | defactinib -0.051 | rucaparib -0.012 | [9] 0.001 | encorafenib -0.025 | [10] -0.003

ARL2BP (UniProt Q9Y2Y0)
Sequence of UniProt Q9Y2Y0 (Q9Y2Y0 whole entry, looked up): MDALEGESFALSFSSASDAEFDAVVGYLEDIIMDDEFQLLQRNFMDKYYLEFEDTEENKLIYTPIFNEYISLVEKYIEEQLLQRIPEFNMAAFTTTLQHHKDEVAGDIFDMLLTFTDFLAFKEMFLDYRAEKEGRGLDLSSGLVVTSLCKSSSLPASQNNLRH
inactive: [1] -0.222 | [2] 0.023 | epoxomicin -0.008 | [3] -0.022 | [4] -0.048 | [5] 0.032 | rosiglitazone 0.019 | [6] -0.062 | [7] -0.183 | saracatinib 0.093 | sotrastaurin -0.047 | alvocidib -0.021 | Tubastatin A 0.082 | [8] 0.002 | defactinib -0.153 | rucaparib 0.055 | [9] 0.147 | encorafenib -0.12 | [10] -0.055
active: volasertib -0.682

ACSM3 (UniProt Q53FZ2)
Sequence of UniProt Q53FZ2 (Q53FZ2 whole entry, looked up): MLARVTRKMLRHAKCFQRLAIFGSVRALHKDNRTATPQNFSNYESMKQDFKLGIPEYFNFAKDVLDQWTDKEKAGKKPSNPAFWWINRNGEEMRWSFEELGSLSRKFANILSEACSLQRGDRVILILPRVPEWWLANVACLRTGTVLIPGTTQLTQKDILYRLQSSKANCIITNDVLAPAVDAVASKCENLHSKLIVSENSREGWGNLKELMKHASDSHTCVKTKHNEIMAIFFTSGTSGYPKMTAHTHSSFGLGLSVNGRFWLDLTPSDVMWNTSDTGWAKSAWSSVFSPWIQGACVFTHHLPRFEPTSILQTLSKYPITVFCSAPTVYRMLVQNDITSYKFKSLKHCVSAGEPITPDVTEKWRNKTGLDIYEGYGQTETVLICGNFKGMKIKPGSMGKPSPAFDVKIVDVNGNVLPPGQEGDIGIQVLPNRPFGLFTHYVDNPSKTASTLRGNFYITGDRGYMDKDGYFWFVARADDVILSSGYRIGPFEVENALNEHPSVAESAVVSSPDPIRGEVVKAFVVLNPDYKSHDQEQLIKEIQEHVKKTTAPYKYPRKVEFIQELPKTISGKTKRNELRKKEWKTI
inactive: [1] 0.021 | volasertib -0.092 | [2] 0.062 | epoxomicin 0.146 | [3] -0.03 | [4] -0.02 | [5] 0.154 | rosiglitazone 0.046 | [6] -0.099 | [7] -0.145 | saracatinib 0.031 | sotrastaurin 0.018 | alvocidib -0.021 | Tubastatin A 0.009 | [8] 0.053 | defactinib -0.148 | rucaparib 0.142 | [9] -0.09 | encorafenib 0.021 | [10] -0.064

ATP2A3 isoform 2 (UniProt Q93084)
Sequence of UniProt Q93084 (Q93084 whole entry, looked up): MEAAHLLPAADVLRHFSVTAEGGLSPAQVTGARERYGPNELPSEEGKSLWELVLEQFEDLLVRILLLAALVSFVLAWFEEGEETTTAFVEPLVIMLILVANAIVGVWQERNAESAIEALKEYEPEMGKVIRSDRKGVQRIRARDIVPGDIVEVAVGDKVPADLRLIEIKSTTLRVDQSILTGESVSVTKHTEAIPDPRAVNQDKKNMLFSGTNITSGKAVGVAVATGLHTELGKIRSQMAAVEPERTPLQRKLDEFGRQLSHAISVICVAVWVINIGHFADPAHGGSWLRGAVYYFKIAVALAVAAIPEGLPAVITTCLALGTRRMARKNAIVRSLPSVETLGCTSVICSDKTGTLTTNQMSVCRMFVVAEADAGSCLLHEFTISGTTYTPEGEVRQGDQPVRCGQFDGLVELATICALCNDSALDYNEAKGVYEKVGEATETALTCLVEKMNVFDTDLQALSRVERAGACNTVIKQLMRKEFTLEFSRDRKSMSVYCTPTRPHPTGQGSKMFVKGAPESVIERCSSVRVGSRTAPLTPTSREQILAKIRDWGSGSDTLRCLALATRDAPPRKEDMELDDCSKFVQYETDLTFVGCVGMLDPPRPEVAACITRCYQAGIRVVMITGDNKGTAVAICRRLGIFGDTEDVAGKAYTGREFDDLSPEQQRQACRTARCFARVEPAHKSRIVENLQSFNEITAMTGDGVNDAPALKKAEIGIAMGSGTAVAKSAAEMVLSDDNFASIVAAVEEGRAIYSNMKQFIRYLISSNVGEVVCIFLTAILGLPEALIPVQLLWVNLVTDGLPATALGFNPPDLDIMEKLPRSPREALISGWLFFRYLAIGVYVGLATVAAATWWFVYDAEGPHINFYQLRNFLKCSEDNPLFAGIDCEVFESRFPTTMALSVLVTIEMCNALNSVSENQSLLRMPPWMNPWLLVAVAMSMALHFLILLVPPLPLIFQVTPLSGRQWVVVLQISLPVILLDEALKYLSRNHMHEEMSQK
inactive: [1] -0.142 | volasertib -0.208 | [2] 0.046 | epoxomicin 0.06 | [3] 0.014 | [4] -0.047 | [5] -0.028 | rosiglitazone 0.009 | [6] -0.016 | [7] 0.028 | saracatinib 0.058 | sotrastaurin -0.007 | alvocidib -0.021 | Tubastatin A -0.022 | [8] -0.026 | defactinib -0.021 | rucaparib -0.04 | [9] 0.033 | encorafenib 0.027 | [10] 0.002
